# This is a sample that favours compounds with a hit; in the whole collection about 2.3% have one here.
# CHRM1 PAM: human CHRM1 positive allosteric modulation; CHO-K1 hM1, Fluo-8 calcium fluorescence, ACh EC20; 0% = ACh EC20, 100% = maximal ACh; 360,000 compounds, 0.088% hits; activation, % at 3 µM; in the data active = activation above about 19%, passing the limit was not always enough
# Target sequence (P11229 whole entry, looked up): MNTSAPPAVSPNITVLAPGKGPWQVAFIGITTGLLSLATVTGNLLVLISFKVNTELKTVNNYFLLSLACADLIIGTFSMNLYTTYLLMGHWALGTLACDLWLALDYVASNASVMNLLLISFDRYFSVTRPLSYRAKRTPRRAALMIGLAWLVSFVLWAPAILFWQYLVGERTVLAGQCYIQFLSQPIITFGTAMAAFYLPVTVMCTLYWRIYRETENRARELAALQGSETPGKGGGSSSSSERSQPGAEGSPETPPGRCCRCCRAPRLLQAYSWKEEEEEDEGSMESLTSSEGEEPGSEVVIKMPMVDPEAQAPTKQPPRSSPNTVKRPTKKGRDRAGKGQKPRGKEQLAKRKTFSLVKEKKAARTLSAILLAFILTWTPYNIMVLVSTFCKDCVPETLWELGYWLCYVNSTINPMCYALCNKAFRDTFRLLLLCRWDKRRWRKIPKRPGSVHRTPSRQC
# M1 PAM parental: nonselective activator or artifact in parental CHO-K1 calcium assay. ATP EC20, Fluo-8 calcium fluorescence; 0% at ATP EC20, 100% at ATP max. activation, % at 3 µM. 360,000 compounds, 0.02% hits;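 active = activation above the run cutoff, the mean activation of all test compounds plus 3 SD, cut at about 40% in these data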;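 note: peak over basal fluorescence ratio in a 140 s read after ATP addition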
# M1 ag parental: M1 agonist counterscreen hit in parental CHO-K1 cells; Fluo-8 calcium fluorescence; scaled to maximal ATP response, vehicle zero; activation, % at 3 µM; 360,000 compounds, 0.48% hits; in the data active = activation above about 15%;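 note: untransfected CHO-K1 host cells lacking M1 receptor as counterscreen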
# CHRM1 agonist: agonists of human M1 muscarinic receptor; activation, % at 3 µM; 360,000 compounds, 0.33% hits; CHO-K1 hM1, Fluo-8 calcium fluorescence, agonist mode; 0% DMSO, 100% acetylcholine EC100; AID 588814; P11229;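 active = activation above the run's mean compound activation plus 3 SD, cut at about 16% in these data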;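 note: peak over basal fluorescence ratio within a 140 s kinetic read after compound addition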
# CHRM1 antagonist: blocks human M1 muscarinic receptor. P11229. CHO-K1 hM1, Fluo-8 calcium fluorescence, ACh EC80 antagonist. inhibition, % at 3 µM. 360,000 compounds, 1.3% hits. AID 588852;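 active = percent inhibition above its own plate's cutoff, namely the mean of that plate's compound wells plus 3 SD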;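 note: peak over basal fluorescence ratio during 140 s after agonist addition; 0% = ACh EC80 plus DMSO and 100% = DMSO alone without agonist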
# CHO-K1 Ca antag: counter-screen for M1 antagonists: effect in parental CHO-K1 cells; ATP-induced calcium, Fluo-8 fluorescence; inhibition, % at 3 µM; 360,000 compounds, 0.6% hits; AID 602250;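 active = inhibition above a per-plate cutoff, the plate's mean sample inhibition plus 3 SD, cut at about 24% in these data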;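 note: 0% = DMSO plus EC80 ATP and 100% = DMSO alone without ATP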
# Starred values were filed as active, the others as inactive; . = not tested or not shown.
SMILES,CHRM1 PAM,M1 PAM parental,M1 ag parental,CHRM1 agonist,CHRM1 antagonist,CHO-K1 Ca antag
CCCCn1c(N)c(N(CCC(C)C)C(=O)Cc2ccc(S(=O)(=O)N3CCOCC3)s2)c(=O)[nH]c1=O,5,-5,0,-3,-6,2
CC(C)NC(=O)N1CC(c2ccccc2)C(c2ccc(Cl)cc2)=N1 (stereo not drawn),-23,-5,0,-10,35*,-3
COc1ccc(C(=O)NC2CCCc3ccccc32)cc1OC1CCN(C(C)=O)CC1 (stereo not drawn),4,14,6,-4,-9,-16
CCOC(=O)CN1C(=N)N(c2nc(NC(C)C)nc(OC)n2)CC1=O,13,-1,0,-1,-11,-10
CC(=O)c1c(C)[nH]c(C(=O)CN2C(=O)NC(C)(c3ccc(C)cc3)C2=O)c1C (stereo not drawn),4,29,14,27*,9,-10
COCC1CCCCN1C(=O)c1cc(COc2ccc3ncccc3c2)on1 (stereo not drawn),-16,-24,20*,6,55*,33*
CCCCC(=O)N(C)c1c(CC)nc2c(OCc3ccccc3C)cccn12,-18,13,-1,-8,9,-12
CCc1ccc(C(=O)COC(=O)c2cncc(Br)c2)cc1,5,16,0,-12,-11,-5
CCCCNC(=O)c1ccc2c(c1)N(CC)C(=O)c1ccccc1S2(=O)=O,-18,11,5,-4,33*,9
NC(=O)c1ccc(NC(=O)COC(=O)c2ccccc2SCC(=O)N2CCCC2)cc1,27*,7,1,5,-33,-12
CCn1c(SCC(=O)c2ccc(NS(=O)(=O)c3ccccc3)cc2)nnc1-c1cccs1,-10,-5,0,-7,14,24*
O=C(CCS(=O)(=O)c1cccs1)Nc1ccc(C(=O)NC2CCN(Cc3ccccc3)CC2)cc1,-20,11,4,-7,21,-6
Cc1ccc(O)c(C2=NNC(c3ccc(Cl)cc3)C2)c1 (stereo not drawn),12,12,3,23*,45*,10
O=C(NCCCn1ccnc1)c1cc(-c2cccnc2)nc2ccc(Br)cc12,7,4,17*,-6,-1,-2
O=C(NCc1ccco1)c1ccc2c(c1)N(Cc1ccccc1)C(=O)CS2,-28,-7,1,-13,24,-22
O=Cc1ccc(N2CCCC2)c([N+](=O)[O-])c1,12,23,0,-7,-7,-14
OCCC1CN(CC#Cc2ccccc2)CCN1C1CCCC1 (stereo not drawn),-1,4,0,-6,4,-17
CCN(CC)S(=O)(=O)c1ccc(Oc2ccccc2)c(N)c1,8,9,5,-1,-2,-9
N#Cc1c(NC(=O)CSc2nc(N)cc(=O)[nH]2)sc2c1CCCCCC2,-2,-4,4,0,7,8
CCOc1c(OC(C)=O)ccc(/C=C/c2ccc3cccc(OC(C)=O)c3n2)c1[N+](=O)[O-],4,11,2,-3,-3,-6
CCOc1ccc(NCc2nnc(SCC(=O)Nc3nc(-c4ccccc4)cs3)n2-c2ccccc2)cc1,-1,4,0,-3,6,15
Cn1nnnc1SCC(=O)NCCc1ccc(Cl)cc1,6,16,0,2,-4,-8
O=c1[nH]c(=S)[nH]c2c1C(c1cccc(C(F)(F)F)c1)OC(CCc1ccccc1)C2 (stereo not drawn),.,15,3,.,.,-2
COc1ccc(OC)c(NC(=O)C2CCCN(S(C)(=O)=O)C2)c1 (stereo not drawn),3,-9,0,-3,-6,5
CCCCN1Cc2ccccc2Oc2cc(Br)ccc2S1(=O)=O,26*,12,0,31*,-16,-27
SMILES,CHRM1 PAM,M1 PAM parental,M1 ag parental,CHRM1 agonist,CHRM1 antagonist,CHO-K1 Ca antag
Cc1cc(C)c(NN=c2c(=O)c3ccccc3c2=O)c(C)c1,-27,-5,0,-11,34*,11
CCOc1ccc(NCc2cccn2-c2nnc(N3CCC(C(=O)NCCCN4CCCCC4CC)CC3)s2)cc1 (stereo not drawn),-23,-1,0,-5,88*,-14
O=C(/C=C/c1ccc2c(c1)OCO2)NCCSCc1c(Cl)cccc1Cl,0,12,0,-3,-8,-1
Cc1cc2nc3n(c2cc1C)CCCN3,-23,-13,0,-11,34*,9
S=C1Cc2ccccc2N1,7,22,0,1,3,-16
O=c1c2oc3ccccc3c2ncn1Cc1ccc(Cl)cc1,1,10,1,-5,1,-11
COC(=O)N/N=C/c1cn(CCOc2ccc(OC)cc2)c2ccccc12,-9,7,15*,-2,15,0
NCCC(=O)N1c2ccccc2Sc2ccccc21,-26,7,1,-8,41*,-8
COc1ccccc1CN(Cc1nc2ccccc2c(=O)[nH]1)S(=O)(=O)c1ccc2ccccc2c1,-25,-11,2,-7,43*,-2
CC(=O)Nc1ccc(NC(=O)CN(C)CC(=O)Nc2ccccc2Br)cc1,-14,-19,5,-4,38*,11
N#CC1=C(N)Oc2n[nH]c(-c3ccccc3)c2C1c1cccnc1 (stereo not drawn),5,7,0,-3,-8,1
O=C(Cn1nnc2ccccc2c1=O)NCC1CCC(C(=O)O)CC1 (stereo not drawn),12,11,18*,8,-11,3
COCC(=O)N1CCC(c2nc3ccccc3[nH]2)CC1,0,-2,1,20*,-5,-8
O=C(Nc1ccc(Cl)c(S(=O)(=O)N2CCOCC2)c1)c1ccc(OCC2CCCO2)cc1 (stereo not drawn),-30,-17,11,0,36*,24*
Cc1nn(C)c(C)c1/C=C(\C#N)S(=O)(=O)c1ccc(F)cc1,-2,20,3,0,-2,-15
CC(C)c1ccc(OCCCCN2CCCCC2)cc1,-25,-3,4,-8,60*,-7
COc1ccc(/C=C/C(=O)NNc2c(F)c(F)cc(F)c2F)cc1OC,2,-7,0,0,7,25*
Cc1ccc([N+](=O)[O-])c(OCCN2CCc3ccccc3C2)c1,1,-8,0,-9,1,-4
Cc1ccsc1C(=O)NNC(=O)Nc1ccc(Cl)c(Cl)c1,4,-5,0,0,-18,29*
CCOC(=O)N1CCN(S(=O)(=O)c2c[nH]c(C(=O)OC)c2)CC1,3,15,4,0,-2,-13
